Shown are actives, neighbours in structure and some others; about 15% of the full set was active somewhere.
Gal4-VP16 FLuc = counter-screen for ROR gamma inhibitors: Gal4-VP16 reporter; 310,000 compounds, 3.5% hits; Potency, µM (titrated, usually from 53.6 µM), for inactives: at the top dose activity, negative = inhibition, most hits filed as inhibitors; Drosophila S2 Gal4-VP16 UAS-luciferase, luminescence, 20 h;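 further: Gal4-VP16 expression switched on by copper sulfate through the metallothionein promoter; nearly all actives have a fitted effect of over 50% in size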
TDP1 cell noCPT = qHTS for Inhibitors of human tyrosyl-DNA phosphodiesterase 1 (TDP1): qHTS in cells in absence of CPT | DT40 Tdp1-/- hTDP1 cells, no CPT, ATP luminescence, 48 h | Potency, µM (series often up to 46.2 µM), for the others: at the top dose activity change, negative = growth inhibition, hits mostly inhibitors | 420,000 compounds, 15% hits; further: nearly all actives have a fitted effect of over 55% in size
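Stably hTDP1-transfected Tdp1-null chicken DT40 cells were treated with library compounds minus camptothecin and grown for at least 48 hr at 37 °C, after which cellular ATP was quantified by luminescence.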
RORgamma inh = ROR gamma (mouse) transcription inhibition; P51450; Drosophila S2 Gal4-RORgamma UAS-luciferase reporter, 20 h; Potency, µM (titrated, usually from 53.6 µM), inactives show at the top dose activity change, negative = inhibition, usual class: inhibitors; 310,000 compounds, 5.4% hits; AID 2551; further: nearly all actives have a fitted effect of over 60% in size
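A Gal4/UAS one-hybrid system in insect cells: metallothionein-promoter Gal4–ROR gamma fusion plus Photinus luciferase reporter. Copper sulfate 700 uM final, 20 hr ambient incubation, luminescent detection after 10 min with reagent.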
12-LOX inh = inhibitors of human 12S-lipoxygenase ALOX12 | AID 1671190 | 580,000 compounds, 1.1% hits | P18054 | Potency, µM (top dose mostly 108 µM), inactives show at the top dose activity change, negative = inhibition, most hits filed as inhibitors | purified 12hLO, xylenol orange hydroperoxide absorbance
Target sequence (P18054 whole entry, looked up): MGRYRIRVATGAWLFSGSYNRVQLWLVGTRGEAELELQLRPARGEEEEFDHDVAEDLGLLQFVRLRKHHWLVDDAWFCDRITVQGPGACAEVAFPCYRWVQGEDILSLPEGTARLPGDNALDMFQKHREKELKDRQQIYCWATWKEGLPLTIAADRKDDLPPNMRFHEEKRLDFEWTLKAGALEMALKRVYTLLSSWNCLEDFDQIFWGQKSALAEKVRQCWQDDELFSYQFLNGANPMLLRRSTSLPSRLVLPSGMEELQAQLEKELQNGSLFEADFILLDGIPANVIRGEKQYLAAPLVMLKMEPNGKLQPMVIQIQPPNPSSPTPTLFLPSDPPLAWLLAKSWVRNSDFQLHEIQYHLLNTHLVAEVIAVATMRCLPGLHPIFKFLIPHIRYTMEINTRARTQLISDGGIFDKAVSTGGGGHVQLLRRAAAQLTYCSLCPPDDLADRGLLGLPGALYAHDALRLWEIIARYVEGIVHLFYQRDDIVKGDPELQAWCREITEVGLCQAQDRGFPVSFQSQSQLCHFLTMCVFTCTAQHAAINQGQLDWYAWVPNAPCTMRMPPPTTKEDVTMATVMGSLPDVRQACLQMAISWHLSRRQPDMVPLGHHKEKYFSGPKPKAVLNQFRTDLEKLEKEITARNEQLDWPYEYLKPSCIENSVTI
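Hydroperoxide product was detected by ferrous iron/xylenol orange as the 573 to 405 nm absorbance ratio. Arachidonic acid at 40 uM (final) was turned over for 30 min at room temperature by 150 nM human 12hLO, pH 7.0 Hepes buffer, after 15 min compound preincubation.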
ELG1 DNA repair = blocks ELG1-dependent DNA repair in HEK293T cells | HEK293T ELG1-luciferase reporter, luminescence, 16 h; DNA damage induced by 5-fluorouridine | Potency, µM (series often up to 46.1 µM), for inactives: top-dose activity change, negative = inhibition, actives largely listed as inhibitors | 330,000 compounds, 2.3% hits | AID 504467; further: nearly all actives have a fitted effect of over 55% in size
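HEK293T cells expressing luciferase-tagged ELG1 (2,000/well) received 5-Fluorouridine plus compound or DMSO for 16 hr at 37 °C. Luciferase was read by ONE-Glo luminescence after 30 min at room temperature.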
TDP1 cell CPT = growth inhibition of DT40 Tdp1-/-;hTDP1 cells with camptothecin (screen for TDP1 inhibitors); Potency, µM (series often up to 46.2 µM), for the others: at the highest dose activity change, negative = growth inhibition, hits mostly inhibitors; 420,000 compounds, 12% hits; chicken DT40 Tdp1-/-;hTDP1 cells + 20 nM CPT, ATP luminescence, 48 h; AID 686979; further: nearly all actives have a fitted effect of over 55% in size
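Cell growth measured by CellTiter-Glo luminescence after a minimum 48 h, 37 C compound exposure with 20 nM CPT in Tdp1-knockout DT40 cells stably expressing hTDP1, seeded 400/well; qHTS titration format.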
Active calls of the source: *; u = inconclusive; x = not tested or not shown; [ ] = remark or other dose. The call rests on the fitted dose curve; in most records, active means well fitted curve in the direction sought with a large enough effect; inconclusive means small, poorly fitted or top-dose-only effect, or another doubt; inactive means no such curve, though single readings can be large; an effect the other way counts as inactive or inconclusive. On the % scale 0 is the no-effect control and ±100 the full control effect; potency means the concentration at half of the fitted maximal effect.

SMILES | Gal4-VP16 FLuc | TDP1 cell noCPT | RORgamma inh | 12-LOX inh | ELG1 DNA repair | TDP1 cell CPT
CCN(c1ccccc1)S(=O)(=O)c1cc(C(=O)OC(C)C(=O)Nc2ccc3c(c2)OCCO3)ccc1C (configuration not stated) | -16% | 16µM* | 18% | u | u | u
O=C(c1ccn[nH]1)N1CCC(c2noc(COc3ccc(F)cc3)n2)C1 (configuration not stated) | x | x | x | 53% | x | x
CSc1nc2oc3c(c2c2nncn12)CC(C)(C)SC3 | 13µM* | u | -99% | u | 4% | u
CCOC(=O)C1CCCN(C(=O)c2ccc3nc(-c4ccc(OC)c(OC)c4)c(-c4ccc(OC)c(OC)c4)nc3c2)C1 (configuration not stated) | -5% | u | -5% | -10% | 1.8µM* | 29µM*
CN(C)S(=O)(=O)c1ccc(N2CCCC2)c(C(=O)Nc2ccc(F)cc2F)c1 | x | -29% | x | u | -14% | u
CC1(c2ccc(OC(F)F)cc2)NC(=O)N(CC(=O)Nc2ccccc2)C1=O (configuration not stated) | 2% | u | -1% | 0% | u | u
COc1cc(C)ccc1OCCCOc1ccccc1Cl | -9% | u | -32% | 2% | u | u
CCOCCn1c(=O)[nH]c2cc(C(=O)NCc3sc(C)nc3C)ccc21 | x | x | x | 15% | x | x
Cc1ccc(C)c(NC(=O)Cn2c(=O)n(CCC(=O)NCc3ccc4c(c3)OCO4)c(=O)c3ccccc32)c1 | x | -14% | x | -2% | x | -17%
COc1ccc(CCN2C(=O)c3[nH]nc(-c4ccccc4O)c3C2c2ccccc2)cc1 (configuration not stated) | x | 5.8µM* | x | 2% | x | 5.2µM*
Cn1nc(CC(=O)Nc2ccc(N3CCN(C(=O)OC(C)(C)C)CC3)cc2)c2ccccc2c1=O | 2.5µM* | -7% | u | -25% | u | -20%
O=C(O)CCC(=O)NNC(=O)COc1cccc(Cl)c1 | -7% | -7% | -26% | u | 10% | 12%
COc1ccc(C(=O)N[C@@H]2C=C[C@@H](c3c(C)nn(-c4ccc(C)c(Cl)c4)c3C)C2)cc1 | x | x | x | 0% | x | x
Cc1ccccc1CS(=O)(=O)c1nnc([C@H](Cc2ccccc2)NC(=O)OC(C)(C)C)o1 | 3.2µM* | 2.1µM* | -16% | 7% | u | 0.65µM*
COc1ccc(-c2csc(N(CC3CCCO3)C(=O)c3ccc(C)cc3)n2)cc1 (configuration not stated) | -29% | 23µM* | u | -13% | u | 26µM*
COc1nccnc1NC1CCN(C(=O)Cc2ccsc2)CC1 | x | x | x | 4% | x | x
O=c1c2c(CO)c(-c3ccc(F)cc3)nn2ccn1Cc1cc(F)ccc1F | x | x | x | 46% | x | x
CC(C)(C)c1n[nH]c(=S)n(/N=C/c2cccs2)c1=O | 16µM* | -24% | 10µM* | -5% | u | -5%
CCNC(=O)CN(CC)CCc1ccccc1 | x | x | x | 6% | x | x
Cc1cc(C)n(-c2nc(Nc3ccccc3C)nc(-n3nc(C)cc3C)n2)n1 | 10µM* | x | 2.8µM* | -6% | u | x
CCn1c(=O)cc(SCC(=O)NCc2ccc(C)o2)c2ccccc21 | -1% | 13µM* | 3% | 3% | 10% | 15µM*
Cc1[nH]c(SC(C)C(=O)Nc2cccc(S(=O)(=O)N(C)C)c2)nc1Cc1ccccc1 (configuration not stated) | x | x | x | 7% | x | x
CNC(=O)NC(=O)C(C)OC(=O)CCCSc1nc2ccccc2s1 (configuration not stated) | 4.5µM* | -28% | 7.1µM* | -7% | 0% | -25%
CC(=O)NC1(C(F)(F)F)C(=O)N(Cc2ccccc2)C2=C1C(=O)CC(C)(C)C2 (configuration not stated) | -1% | 0% | -2% | 0% | -13% | 0%
COc1ccc2nc(NC(=O)C3CCCN(S(=O)(=O)c4cccc5nonc45)C3)sc2c1 (configuration not stated) | -4% | u | u | 60% | 26µM* | u
SMILES | Gal4-VP16 FLuc | TDP1 cell noCPT | RORgamma inh | 12-LOX inh | ELG1 DNA repair | TDP1 cell CPT
Cc1ccc(CN2CC(=O)N3[C@H]4c5cc(C)ccc5OC[C@@H]4[C@H](c4ccccc4)[C@]3(C)C2=O)cc1 | x | u | x | -52% | -25% | u
COc1ccccc1Cn1c(C)nc2ccccc21 | u | u | 14µM* | 0% | u | -28%
CCc1cccc(CC)c1NC(=O)c1c(C)oc2ccc(O)c(CN3CCOCC3)c12 | x | u | x | -12% | x | u
O=[N+]([O-])c1cccc(-c2ccc(/C=N/n3c(-c4ccccc4)n[nH]c3=S)o2)c1 | 10µM* | -1% | -27% | -8% | u | 1%
CSc1ccc(Cn2c(C)c(C(=O)NCc3ccccc3C(F)(F)F)sc2=O)cc1 | x | u | x | 0% | x | u
CC(=O)c1ccc(N2CCN(C(=S)Nc3cc(C)ccc3C)CC2)cc1 | u | u | u | 4% | -6% | -12%
O=C(c1ccc(Br)o1)N1CCN(c2ccc3nnc(-c4ccc(F)cc4)n3n2)CC1 | -14% | 18µM* | 41% | 55% | u | u
Cc1ccc(N(CC(=O)NCC2CCCO2)S(=O)(=O)c2ccc(C)cc2)cc1 (configuration not stated) | x | x | x | -24% | x | x
COc1ccccc1-c1cnc(Nc2ccc(Cl)cn2)c2c1CCO2 | x | x | x | 12%[176 µM] | x | x
O=C(c1ccccc1)c1ccc(OCCCCN2CCCCC2)cc1 | 0% | -1% | -5% | u | 5% | -18%
CN(C)c1ccc(C(=O)N2CCN3C(=O)N(CC(N)=O)C(=O)[C@@H]3C2)cc1 | x | x | x | 31%[176 µM] | x | x
CCN(CC)CCCNc1nc2ccccc2c2[nH]c3ccc(OC)cc3c12 | x | 2.9µM* | x | 45µM* | x | 5.2µM*
CN(C)c1ccc(C(=O)Nc2cnc3ccccc3c2)cc1 | x | x | x | 40µM* | x | x
O=C(Nc1cccc2c1CCCC2)c1ccc2ccccc2c1 | x | x | x | -6% | x | x
Cc1ccc(CN2CCSc3ccc(C(=O)NCc4ccco4)cc32)cc1 | -2% | u | u | -16% | u | u
CCOc1ccc2c(c1)cc(C(=O)Nc1ccccc1OCC)n2C | x | x | x | 19% | x | x
COCC(=O)NNC(=S)NCc1ccc(C)cc1 | x | x | x | -2% | x | x
Cc1cccc(NC(c2ccc(O)cc2)c2ccc3ccc(C)nc3c2O)n1 (configuration not stated) | -4% | 16µM* | 10µM* | u | -4% | 23µM*
O=c1c(CCc2ccccc2)nc2cnc(N3CCNCC3)nc2n1Cc1ccc(F)cc1 | u | u | 4.5µM* | 0% | x | 1µM*

Screens deposited in PubChem by National Center for Advancing Translational Sciences (NCATS).
